KDM4E inh: inhibitors of human JMJD2E histone demethylase | B2RXH2 | JMJD2E catalytic domain, FDH-coupled NADH fluorescence (FDH is formaldehyde dehydrogenase) | Potency, µM (series often up to 57.1 µM), without a hit: top-dose activity change, negative = inhibition, actives largely listed as inhibitors | actives 1.6% (n = 230,000); active = well fitted inhibition curve with a large enough effect, not every such curve was filed as active; inconclusive = small, poorly fitted or top-dose-only effect, or another doubt; inactive = no such curve, though single readings can be large or run the other way;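 note: potency is the fitted concentration of half-maximal effect; 0% = wells with enzyme and -100% = buffer wells without enzyme; nearly all actives have a fitted effect of over 50% in size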
Target sequence (B2RXH2 1-337 limits assumed): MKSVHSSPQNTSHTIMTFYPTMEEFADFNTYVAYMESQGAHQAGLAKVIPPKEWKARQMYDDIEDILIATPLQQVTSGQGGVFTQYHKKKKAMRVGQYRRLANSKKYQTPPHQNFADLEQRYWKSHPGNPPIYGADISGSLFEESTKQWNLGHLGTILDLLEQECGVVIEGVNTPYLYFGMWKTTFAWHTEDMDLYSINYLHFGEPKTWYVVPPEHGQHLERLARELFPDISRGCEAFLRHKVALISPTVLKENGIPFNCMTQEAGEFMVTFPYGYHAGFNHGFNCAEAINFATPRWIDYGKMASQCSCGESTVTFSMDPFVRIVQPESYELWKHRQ
Sfp inh: blocks B. subtilis Sfp PPTase activity | Q9F4F7 | Biochemical Sfp PPTase activity, qHTS | Potency, µM, inactives show largest response in the series, negative = inhibition, hits mostly inhibitors | actives 3.5% (n = 310,000) | AID 1490;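 note: the enzyme is Sfp with the accession as filed and its product quenches rhodamine fluorescence; potency is the fitted concentration of half-maximal effect; 0% = enzyme reaction without inhibitor and -100% = no enzyme wells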
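Reaction rates are the 30-min fluorescence difference (ex 525, em 598 nm) in wells containing 15 nM Sfp, 5 uM rhodamine-CoA and 12.5 uM BHQ-2-YbbR at pH 7.6 with 10 mM MgCl2.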
Tau fibril ThT: blocks human tau fibril formation measured by thioflavin T; P10636; recombinant tau K18 P301L, heparin-induced fibrillization, ThT fluorescence; Potency, µM (top dose mostly 57.4 µM), for inactives: at the highest dose activity, negative = inhibition, usual class: inhibitors; actives 2.1% (n = 270,000); note: potency is the fitted concentration of half-maximal effect; nearly all actives have a fitted effect of over 55% in size
Target sequence (P10636 561-689 P618L limits assumed): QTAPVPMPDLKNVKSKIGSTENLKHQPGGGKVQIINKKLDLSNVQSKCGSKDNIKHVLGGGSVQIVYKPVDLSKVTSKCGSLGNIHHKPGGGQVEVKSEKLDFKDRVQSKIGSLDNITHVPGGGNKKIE
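Recombinant human tau K18 fragment […] carrying P301L, 15 uM unlabeled plus 0.24 uM Alexa 594-labeled, was fibrillized with 20 uM heparin in 100 mM sodium acetate pH 7 for 6 hr at 37 C; 30 uM ThT fluorescence read after 1 hr.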
FBPA coupling cs: inhibits coupling enzyme system, counter-screen for aldolase hits. coupling enzyme system counterscreen, AmpLite Red fluorescence. activity change, negative = inhibition, % at 58.2 µM, hits read low. actives 0.67% (n = 290,000); in the data active = activity change below about -30%
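Counterscreen of the coupled detection system alone, without aldolase: glyceraldehyde-3-phosphate coupling enzymes plus AmpLite Red readout. Compounds at 57.5 uM final, 10 min RT preincubation, 20 min RT reaction, fluorescence 525/598 nm.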
Tau FP inhib: inhibitors of human tau fibril formation | P10636 | K18 P301L tau heparin fibrillization, Alexa594 FP, 6 h | Potency, µM (titrated, usually from 57.7 µM), inactives show top-dose activity, negative = inhibition, hits mostly inhibitors | actives 0.39% (n = 280,000); note: potency is the fitted concentration of half-maximal effect; nearly all actives have a fitted effect of over 55% in size
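Quantitative HTS format: compounds meet 15 uM recombinant K18 P301L tau and Alexa 594-tau tracer in 100 mM sodium acetate pH 7; 20 uM heparin triggers fibrillization at 37 C over 6 hr; FP gives the signal.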
Tau fluor cs: counter-screen for tau fibril formation inhibitors. tau K18 P301L (four-repeat tau fragment) Alexa594 fluorescence, heparin fibrillization. Potency, µM (highest dose often 57.7 µM), for the others: at the highest dose activity change, negative = decrease. actives 0.93% (n = 280,000); note: potency is the fitted concentration of half-maximal effect; nearly all actives have a fitted effect of over 55% in size
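Human K18 P301L tau (15 uM unlabeled plus 0.24 uM Alexa 594-labeled, final) in 100 mM sodium acetate pH 7 was mixed with compound and 20 uM heparin and incubated 6 hr at 37 C.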
* marks the source's active call; other numbers are inactive results; ? = inconclusive; · = no result shown; [ ] = dose if it differs, or a comment. In the library only some 5.3% were active in any assay of this set; here they are far more common. Unless noted, calls come from the whole dose curve; as a rule, active = well fitted curve in the direction sought with a large enough effect; inconclusive = small, poorly fitted or top-dose-only effect, or another doubt; inactive = no such curve, though single readings can be large; an effect the other way counts as inactive or inconclusive. Unless noted, % is set by controls: 0 for no effect and ±100 for the full control effect.

SMILES | KDM4E inh | Sfp inh | Tau fibril ThT | FBPA coupling cs | Tau FP inhib | Tau fluor cs
Cc1cc(=O)n(CCCO)c(O)c1C#N | ? | 11% | ? | -38* | -8% | -3%
CNC(=S)N1N=C(c2ccc(Br)cc2)CC1c1ccc(OC)cc1 (centres undefined) | ? | 45µM* | -2% | 0 | -1% | -15%
O=C(O)C1Nc2c(C(=O)N3CCOCC3)cccc2C2C=CCC12 (centres undefined) | ? | 7.1µM* | 14µM* | -34* | ? | ?
CC(C)(C)c1ccc(C(=O)NC(=S)Nc2ccc(N3CCOCC3)cc2)cc1 | 0% | -2% | ? | 0 | 2% | -24%
CNc1ncnc2c1ncn2[C@H]1C[C@H](O)[C@@H](CO)O1 | · | 18% | 1% | · | -1% | 2%
CCCCc1nn2c(=O)cc(COC(=O)c3ccccc3NC(=O)c3cccc(C)c3)nc2s1 | · | · | -6% | · | 13% | -1%
CCOC(=O)c1ccc(NC(=O)Nc2cc3c(cc2N2CCCC2)n(C)c(=O)n3C)cc1 | · | · | ? | · | 12% | 14µM*[quencher]
O=C(CSc1cccc[n+]1[O-])Nc1ccccc1Oc1ccccc1 | -8% | 40µM* | -10% | -2 | -3% | 1%
CSCC[C@H](NC(=O)[C@H](CO)NC(=O)[C@H](Cc1ccc(O)cc1)NC(=O)[C@@H](N)CO)C(=O)N[C@@H](CCC(=O)O)C(=O)N[C@@H](Cc1cnc[nH]1)C(=O)N[C@@H](Cc1ccccc1)C(=O)N[C@@H](CCCNC(=N)N)C(=O)N[C@@H](Cc1c[nH]c2ccccc12)C(=O)NCC(=O)N[C@@H](CCCCN)C(=O)N1CCC[C@H]1C(=O)N[C@H](C(=O)NCC(=O)N[C@@H](CCCCN)C(=O)N[C@@H](CCCCN)C(=O)N[C@@H](CCCNC(=N)N)C(=O)N[C@@H](CCCNC(=N)N)C(=O)N1CCC[C@H]1C(=O)N[C@H](C(=O)N[C@@H](CCCCN)C(=O)N[C@H](C(=O)N[C@@H](Cc1ccc(O)cc1)C(=O)N1CCC[C@H]1C(=O)O)C(C)C)C(C)C)C(C)C | · | -18% | · | 5 | · | ·
CC1=C(C)/C(=N\OS(=O)(=O)c2ccc(C)cc2)C=CC1=O | -3% | 32µM* | 10µM* | -85* | 16µM* | ?
O=C(NCCS(=O)(=O)N1CCN(c2ccccc2)CC1)C(c1ccccc1)c1ccccc1 | · | · | 10% | · | 0% | -1%
CC1(C)Cc2c(sc3[nH]c(=S)n(Cc4ccco4)c(=O)c23)CO1 | ? | 14µM* | 28µM* | 11 | ? | -26%
FC(F)(F)c1ccccc1-n1c(-c2ccco2)n[nH]c1=S | · | 11% | · | 0 | · | ·
CC1=CC23C(=O)C(C=C(CO)[C@@H](O)[C@]2(O)[C@H]1O)[C@H]1[C@@H](C[C@H]3C)C1(C)C (some centres undefined) | · | -1% | · | 0 | · | ·
CC(C)c1ccc(/C=C(\C#N)c2nc(-c3ccc(O)cc3)cs2)cc1 | · | · | 7.9µM* | · | 13µM* | 8.9µM*[quencher]
COCc1nc2ccccc2n1Cc1cccc(C)c1 | 12% | 3% | -4% | 4 | -3% | -7%
Cc1ccc(-c2nn(-c3ccccc3)cc2CO)cc1 | · | 5% | · | 2 | · | ·
Cn1c(SCC(=O)c2ccc(F)cc2)nnc1-c1ccccc1Br | · | · | ? | · | -4% | -10%
CCN(Cc1ccncc1)C(=O)CC1C(=O)NCCN1Cc1ccc(F)c(F)c1 (centres undefined) | ? | 79µM* | -6% | -23 | -5% | -2%
COc1ccc(-c2nc3cnc(N4CCN(C)CC4)nc3n(Cc3ccc(F)cc3)c2=O)cc1 | · | ? | · | 5 | · | ·
O=C1C(NS(=O)(=O)c2ccc(Cl)cc2)=C(N2CCCCC2)C(=O)c2ccccc21 | 4% | -2% | 16µM* | -34* | ? | ?
C[C@@H]1CCC2[C@](C)(CO)[C@@H](O)CC[C@]2(C)[C@]12CCC(CO)(CCO)O2 (some centres undefined) | 3% | -3% | 6% | 0 | 2% | 2%
C=CCn1c(=O)n(C2OC(CO)C(O)C2O)c2nc(N)[nH]c(=O)c21 (centres undefined) | · | 12% | · | 2 | · | ·
Cc1ccccc1-n1c(=O)c2ccccc2n2cnnc12 | 8% | 25% | 4% | 0 | 8% | -4%
CN(C)c1ccc(NC(=O)Nc2cccc(Cl)c2)cc1 | 1% | -9% | 13µM* | -10 | 10% | 14µM*[quencher]
SMILES | KDM4E inh | Sfp inh | Tau fibril ThT | FBPA coupling cs | Tau FP inhib | Tau fluor cs
O=C(Nc1ccccc1F)c1ccc(Cn2nc(N3CCN(c4ccccc4)CC3)ccc2=O)o1 | · | · | ? | · | 1% | -23%
O=C(/C=C/c1ccc(N2CCCCC2)c([N+](=O)[O-])c1)c1ccc(S(=O)(=O)N2CCCC2)cc1 | 1% | 4% | 10µM* | 1 | ? | -28%
Cc1ccccc1/C=N/n1c(-c2cc(-c3ccccc3)n[nH]2)n[nH]c1=S | -2% | 56µM* | 0% | 0 | -8% | -20%
CCN1/C(=C\C=C(C(C)=O)C(C)=O)Sc2ccccc21 | -3% | -2% | ? | -1 | 10% | -7%
CS(=O)(=O)N(CC(=O)NCc1ccccc1)Cc1ccc(Cl)cc1 | 15% | 22% | -12% | 0 | 3% | -5%
CCCC[C@H]1CCCO[C@@](C(=O)NCc2ccccn2)(C(F)(F)F)C1 | · | 4% | · | 3 | · | ·
Cc1cc(C)cc(NC(=O)C2CCCN2S(=O)(=O)c2ccc3nc(-c4ccccc4)[nH]c3c2)c1 (centres undefined) | · | · | 11% | · | ? | 14µM*[quencher]
COc1ccc(C2C(=O)N(C3CCC(C)CC3)CC(=O)N2C2CCCC2)cc1OC (centres undefined) | · | · | -2% | · | 0% | -7%
Cc1cc(C)c2c(N)c(C(=O)NCc3ccco3)sc2n1 | ? | -9% | ? | 0 | 6% | -9%
Cc1cccc2cc3c(N)c(C#N)sc3nc12 | 0% | 8% | 13µM* | 3 | ? | ?
Cc1cc(C)c2c(c1)NC(C(=O)O)C1CC=CC21 (centres undefined) | · | 89µM* | · | 0 | · | ·
CN1C(=O)/C(=C/c2cn(CC(=O)NCc3ccco3)c3ccccc23)NC1=S | -8% | 7.1µM* | 13µM* | -3 | ? | ?
COc1ccc(NC(=O)CN(C)S(=O)(=O)c2ccc3[nH]c4c(c3c2)CCCC4)cc1Cl | · | · | -9% | · | 5% | 14µM*[quencher]
COc1ccccc1/C=C/C=N/n1c(-c2n[nH]c3c2CCC3)n[nH]c1=S | ? | 22µM* | ? | 1 | -10% | ?
CCOC(=O)c1sc(=S)n(-c2cc(F)ccc2F)c1N | 9% | 56µM* | 2% | -2 | -3% | -4%
COc1ccccc1CNC(=O)c1ccc(-c2nc(CN3CCc4ccccc43)c(C)o2)cc1 | · | · | ? | · | 11% | -26%
COc1ccc2[nH]c(C)c(CCNC(=S)Nc3cccc(C)c3)c2c1 | -1% | -9% | ? | 0 | 15% | 16µM*[quencher]
Nc1n[nH]c(C2CCCCC2)n1 | 2% | 6% | -6% | 5 | 5% | -8%
CCCn1c(=O)c(C(=O)OCC)c(O)c2cc(Br)ccc21 | -4% | 8% | -6% | -5 | -1% | -4%
O=C(c1ccc(Cl)cc1)[C@@H]1[C@@H]2C(=O)N(c3ccc(Cl)cc3)C(=O)[C@@H]2C2c3ccccc3C=NN21 (some centres undefined) | -6% | 28% | -2% | -5 | -4% | -2%
